Measurements reported in PubChem BioAssay AID720553 (National Center for Advancing Translational Sciences (NCATS), 2013).
Screen size: about 340,000 compounds; about 3,300 (0.97%) were called active. The entries come from a sample that favours actives as a whole. Values without a mark were called inactive.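 How the source made its calls: active means maximum activity change below -70%; inconclusive means maximum activity change from -70% to -50%; inactive means maximum activity change above -50%.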

Each compound was assayed on Potassium voltage-gated channel subfamily H member 2, brain isoform KCNH2 3.1 (human) (assay: qHTS for Inhibitors of KCHN2 3.1: Mutant qHTS). Settings: U2OS KCNH2 3.1, thallium flux FluxOr; hits give low values.
Excerpt: Many antipsychotic drugs that inhibit the neurotransmitter dopamine also bind to hERG1 channel which might help explain their antipsychotic activity but also produces cardiac side effects. The discovery of the novel KCNH2 3.1 isoform offers a potential new target for the development of antipsychotic drugs without cardiac side effects. This proposal will use a high throughput thallium flux assay developed for KCNH2 to screen compounds that modulate the activity of KCNH2 3.1. The wild type KCNH2 channel will also be screened in parallel to help define the selective modulators of this KCNH2 3.1 potassium channel. The resulting compounds will be validated in electrophysiology experiments. The availability of animal models will allow future testing in vivo for effects on memory and other aspects of animal physiology linked with psychosis. NIH Chemical Genomics Center [NCGC] NIH Molecular Libraries Probe Centers Network [MLPCN] MLPCN Grant: MH096539 Assay Submitter (PI): James Barrow, Johns Hopkins University, Lieber Institute for Brain Development
U2OS cells were resuspended in cell media containing 10% fetal calf serum (FCS) at a concentration of 2 million cells / mL. The solution was treated with the mutant (3.1) virus at 1.77 x 10^8 / mL and allowed to incubate at room temperature in the dark. After 4 hours of incubation, DMEM + 10% fetal bovine serum (FBS) was added to the cell solution. Three microliter was then dispensed into a 1536 tissue culture treated black assay plates which were incubated overnight at 37 C. Two microliter of loading buffer (HBSS + HEPES + Red40 dye quencher + FluxOr dye) was added and the assay plates were incubated for 45 min at room temperature in the dark. […] A stimulation buffer was added to the plate and the second kinetic read (2 min) was obtained. The rate constant was calculated from the kinetic reads and normalized to the positive and negative DMSO controls.
On the % scale 0 is the no-effect control and ±100 the full control effect.

Row | Structure (SMILES) | activity change
1 | OCC#CC[N+]1(CC#Cc2ccccc2)CCCC1 | 13.7%
2 | CCOC(=O)C1(Cc2ccc(Cl)cc2)CCN(C(C)CCn2cccn2)CC1 (stereo not given) | -115% (active)
3 | c1ccc(CCNC2CCCCCC2)cc1 | 12.5%
4 | CC1C2Cn3c(nc4ccccc43)C1N(C)O2 (stereo not given) | 20.5%
5 | COc1ccc(C(=O)C2CCCN(Cc3ccc(C)s3)C2)cc1OC (stereo not given) | -13%
6 | CSc1ccc(C(=O)C2CCCN(Cc3ccn[nH]3)C2)cc1 (stereo not given) | -19%
7 | CC1CC=CCC12C(=O)NC(=S)NC2=O (stereo not given) | 10.6%
8 | CCOC(=O)C1(c2ccccc2)CCN(CC(O)c2ccc(NC(C)=O)cc2)CC1 (stereo not given) | -5.82%
9 | Cc1ncoc1C(=O)NCC1=C(c2cccc3ccccc23)C[C@@H]2CC[C@H]1N2Cc1ccco1 | -7.12%
10 | CC(=O)NC(=O)NC(C)Cc1ccccc1 (stereo not given) | -18.9%
11 | CN1CCN(C(=O)COc2ccc(C(C)(C)C)cc2Br)CC1 | -2.07%
12 | COC(=O)CN1C(=O)C2(C(C(=O)OC)=C(N)Oc3ccccc32)C2=C1CC(C)(C)CC2=O (stereo not given) | -17.7%
13 | CC(C)c1ccc(OCC(=O)N2CCN(C)CC2)c(Br)c1 | -93.1% (active)
14 | CC(Cc1ccccc1)NCCC(c1ccccc1)c1ccccc1 (stereo not given) | -112% (active)
15 | CC(=C1C(=O)c2ccccc2C1=O)N1CCN(CCN=Cc2c(O)n(C)c(=O)n(C)c2=O)CC1 | 10.3%
16 | CC(C)c1ccc(OCC(=O)N2CCCN(C)CC2)cc1 | 10.3%
17 | CC1(C)C(c2ccccc2)=NC(c2cccnc2)=[N+]1[O-] | 0.45%
18 | COc1cc(OC)cc(C2(C#N)CCN(C)CC2)c1 | 5.57%
19 | CSC1=NP(=S)(SC)N(C)c2nc3n(c21)CCC3 (stereo not given) | -5.66%
20 | CN(C)c1nc(N(C)C)nc(N(C#N)CCCl)n1 | -8.4%

Row | Structure (SMILES) | activity change
21 | CC1=CC(=Cc2sc3ccccc3[n+]2C)C=C(C)O1 | -4.47%
22 | CC(Cc1ccccc1)NC=O (stereo not given) | 13.6%
23 | COC(=O)C1=C(c2ccc(F)cc2OCc2ccccc2)C[C@@H]2CC[C@H]1N2C(=O)NCc1ccc(C(C)(C)C)cc1 | -19.4%
24 | NC(=O)Cn1cc(C(=O)c2ccccc2F)c2ccccc21 | 3.8%
25 | CNC(=O)O/N=C(\N)Cc1csc2ccc(Cl)cc12 | 4.55%
26 | Cc1cc(C)cc(NC(=S)NC2CC3CCCC(C2)N3Cc2cccs2)c1 (stereo not given) | -73.1% (active)
27 | CCOC(=O)C1(CCc2ccccc2)CCN(Cc2ccco2)CC1 | -96.9% (active)
28 | N#Cc1ccc(Cn2cc(C(=O)c3ccco3)c3ccccc32)cc1 | -80.8% (active)
29 | Cn1c(O)c(C=Nc2ccc3c(c2)CCC3)c(=O)n(C)c1=O | -17.3%
30 | c1ccc(C2NCc3ccccc3-n3cccc32)cc1 (stereo not given) | 12.2%
31 | c1ccc(CCN2CCC3(CC2)OCCO3)cc1 | -0.723%
32 | COc1ccc2[nH]c3c(c2c1)CCN[C@H]3C | 2.31%
33 | COC(=O)C1=C(c2ccc(F)cc2OCc2ccccc2)C[C@@H]2CC[C@H]1N2C(=O)NCc1ccc2[nH]ccc2c1 | 1.25%
34 | COc1cccc(CN2CCCC(C(=O)c3ccccc3SC)C2)c1O (stereo not given) | -72.3% (active)
35 | COC(=O)C1=C(c2ccc(F)cc2OCc2ccccc2)C[C@@H]2CC[C@H]1N2C(=O)NCc1ccc(OC)c(OC)c1 | -73.8% (active)
36 | CC(=CCOc1ccc2ccc(=O)oc2c1)C1=CC(=O)C(C)(C)O1 | 4.08%
37 | O=c1c2ccccc2nc(/C=C/c2ccc(F)cc2)n1-c1ccccc1O | -2.48%
38 | COP(=O)(OC)C(NC(=O)c1ccc(C)cc1)C(Cl)(Cl)Cl (stereo not given) | 10.5%
39 | COC(=O)C1=C(c2ccc(C(C)=O)cc2)C[C@@H]2CC[C@H]1N2C(=O)NCCNC(C)=O | 21.5%
40 | CCN1c2nc3c(C)cccn3c(=O)c2CC2(C(=O)N(C)C(=O)N(C)C2=O)C1C (stereo not given) | -4.08%
